High-throughput results deposited in PubChem BioAssay by National Center for Advancing Translational Sciences (NCATS).
POLH inh: inhibitors of human DNA polymerase eta. Q9Y253. recombinant Pol eta, fluorescent DNA replication assay. Potency, µM (titrated, usually from 114 µM), for the others: at the top dose activity change, negative = inhibition, hits mostly inhibitors. 390,000 tested, 1.2% active. AID 588591; also: % is scaled to controls: 0 for no effect and ±100 for the full control effect
Target sequence (Q9Y253 whole entry, looked up): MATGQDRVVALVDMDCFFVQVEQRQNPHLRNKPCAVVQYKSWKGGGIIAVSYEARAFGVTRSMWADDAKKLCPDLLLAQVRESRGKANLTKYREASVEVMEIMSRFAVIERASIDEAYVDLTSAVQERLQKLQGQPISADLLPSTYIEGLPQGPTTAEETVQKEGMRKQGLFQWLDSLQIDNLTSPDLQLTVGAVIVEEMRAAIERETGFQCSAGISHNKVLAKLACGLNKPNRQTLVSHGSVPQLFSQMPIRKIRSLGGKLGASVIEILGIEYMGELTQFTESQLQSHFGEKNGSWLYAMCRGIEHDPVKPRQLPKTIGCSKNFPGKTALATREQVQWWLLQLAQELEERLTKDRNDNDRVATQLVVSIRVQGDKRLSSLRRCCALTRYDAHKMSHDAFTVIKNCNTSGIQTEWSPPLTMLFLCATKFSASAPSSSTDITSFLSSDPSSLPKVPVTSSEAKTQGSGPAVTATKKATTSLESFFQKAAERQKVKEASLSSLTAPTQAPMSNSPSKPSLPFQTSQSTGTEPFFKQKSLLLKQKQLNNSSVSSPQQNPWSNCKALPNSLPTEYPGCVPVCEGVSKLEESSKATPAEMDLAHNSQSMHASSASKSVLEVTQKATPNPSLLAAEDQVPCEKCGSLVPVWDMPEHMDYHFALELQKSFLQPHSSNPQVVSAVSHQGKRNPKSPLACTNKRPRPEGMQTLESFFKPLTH
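Pol eta (10 nM) was preincubated with compounds for 15 min at room temperature, after which fluorescent replication substrate (50 nM final) was added to start the reaction. Fluorescence was read kinetically at 0 and 10 min.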
FEN1 inhibitor: human FEN1 inhibition; Recombinant FEN1 flap cleavage, fluorescence, 15 min; Potency, µM (highest dose often 114 µM), for the others: top-dose activity change, negative = inhibition, hits mostly inhibitors; 390,000 tested, 0.35% active; AID 588795; also: % is scaled to controls: 0 for no effect and ±100 for the full control effect; nearly all actives have a fitted effect of over 65% in size
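Recombinant FEN1 (10 nM) was preincubated with pin-transferred compounds for 15 min at room temperature, then flap DNA substrate (50 nM final) was added. Plates were read at 0 and 15 min, and normalized concentration–response data were fitted to a four-parameter Hill equation.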
POLI inh: blocks human DNA polymerase iota activity. Potency, µM (series often up to 115 µM), without a hit: at the highest dose activity, negative = inhibition, most hits filed as inhibitors. 390,000 tested, 1% active. Pol iota fluorescent replication assay, 10 min. Q9UNA4
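Pol iota at 10 nM preincubated 15 min with compounds at room temperature; reaction started with fluorescent substrate, 50 nM final. Fluorescence read kinetically at 0 and 10 min; buffer-only wells as negative control.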
Pol beta inh: DNA polymerase beta (human) inhibition | P06746 | Pol beta primer extension/strand displacement, fluorescence kinetic | Potency, µM (doses to about 114 µM), without a hit: top-dose activity change, negative = inhibition, most hits filed as inhibitors | 340,000 tested, 1.3% active; also: % is scaled to controls: 0 for no effect and ±100 for the full control effect
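Reaction started by 50 nM substrate onto compound-treated Pol beta (10 nM, 15 min preincubation, room temperature); plates read at 0 min and 10 min. Normalized concentration-effect data fitted by four-parameter Hill equation.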
WRN inhibitor: WRN helicase (human) inhibition; Q14191; WRN helicase unwinding, fluorescent forked duplex, kinetic; Potency, µM (series often up to 114 µM), without a hit: at the highest dose activity change, negative = inhibition, most hits filed as inhibitors; 360,000 tested, 0.46% active; AID 651768; also: % is scaled to controls: 0 for no effect and ±100 for the full control effect; nearly all actives have a fitted effect of over 55% in size
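WRN at 20 nM final was preincubated with compound for 15 min at room temperature; reaction started with 100 nM forked duplex oligonucleotide carrying fluorophore and quencher plus 2 mM ATP (final). Unwinding followed kinetically by red fluorescence (ex 525/em 598 nm).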
Pol kappa inh: DNA polymerase kappa (human) inhibition; Potency, µM (highest dose often 107 µM), for inactives: top-dose activity, negative = inhibition, usual class: inhibitors; purified Pol kappa, fluorescent DNA synthesis assay, 10 min; AID 588579; 400,000 tested, 0.53% active; Q9UBT6; also: % is scaled to controls: 0 for no effect and ±100 for the full control effect
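Readout: fluorescence, taken kinetically at 0 and 10 min. Conditions: 10 nM Pol kappa, 15 min RT compound preincubation, 50 nM substrate final. Controls: enzyme-free buffer wells.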
* hit, by the source's call; u = inconclusive; x = not tested or not shown; ! = not active in a repeat; [ ] = another dose, or the depositor's remark. In the library only some 2.4% were active in any assay of this set; here they are far more common. Calls follow the shape of the dose curve; as a rule, active = well fitted curve in the direction sought with a large enough effect; inconclusive = small, poorly fitted or top-dose-only effect, or another doubt; inactive = no such curve, though single readings can be large; an effect the other way counts as inactive or inconclusive. Potency is read from the fitted curve at half-maximal effect.

SMILES	POLH inh	FEN1 inhibitor	POLI inh	Pol beta inh	WRN inhibitor	Pol kappa inh
O=C1NC(=S)NC(=O)C1=Cc1ccc(Br)s1	22µM*	u	u	9%	u	u
O=c1[nH]c(=O)n(Cc2ccco2)c(O)c1C=NCc1ccco1	89µM*	-22%	40µM*	u	-5%[11.6 µM]	-28%
C[C@@H]1OC(=O)[C@H]2C[C@H]3CCCC[C@@H]3[C@@H](/C=C/[C@H]3CCC[C@H](C)N3C)[C@@H]12	x	x	x	x	x	5%[19.4 µM]
CN(CC(=O)N[C@H](CO)Cc1ccccc1)C(=O)[C@H](CCS(C)=O)NC(=O)[C@@H](N)Cc1ccc(O)cc1 (stereo partly specified)	x	x	x	x	x	6%[19.4 µM]
C[C@@H](COc1ccccc1)N(CCCl)Cc1ccccc1	x	x	x	x	x	-6%[12 µM]
O=c1[nH]c(=O)n(Cc2ccco2)c(O)c1C=NCCN1CCOCC1	10µM*	3%	u	8%	-20%	-24%
Cc1ccc(-n2c(O)c(C=NCc3ccco3)c(=O)[nH]c2=S)cc1C	u	-10%	20µM*	u	u	40µM*
CC(=O)O.CC(=O)O.[Cd]	x	x	x	x	x	10µM*
CCOC(=O)c1c(/N=C/C2C(=O)NC(=S)NC2=O)sc2c1CCC2	1%	-22%	41%	1%	56µM*	-23%
CC1(C)C(=O)[C@@H]2OC2[C@@]2(C)C1CC(O)[C@]1(C)C2CC[C@@]2(C)C(c3ccoc3)OC(=O)C3OC312 (stereo partly specified)	x	x	x	x	x	-11%[60.1 µM]
Cc1cc(OC(=O)N(C)C)nn1C(=O)N(C)C	x	x	x	x	x	-11%[12 µM]
Cc1[nH]n(-c2ccccc2)c(=O)c1C(c1ccc([N+](=O)[O-])cc1)c1c(C)[nH]n(-c2ccccc2)c1=O	-6%	0%	0.71µM*	7%	-16%[11.6 µM]	-3%
C[C@@H]1O[C@H](O[C@H]2C[C@@H](O)[C@@]3(CO)[C@H]4[C@@H](O)C[C@]5(C)[C@@H](C6=CC(=O)OC6)CC[C@]5(O)[C@H]4CC[C@]3(O)C2)[C@@H](O)[C@H](O)[C@@H]1O	x	x	x	x	x	-3%[12 µM]
COc1ccc(N2C(=O)/C(=C/c3ccc(OC)c(OC)c3)C(=O)NC2=S)cc1	3%	1%	u	11%	-27%	-2%
COc1cc2c(cc1OC)-c1c(OC)c(OC)c(OC)c3ccnc(c13)C2=O	-11%	10µM*	u	-14%	-4%	-19%
CCOC(=O)N1C(C)CN(/[N+]([O-])=N/Oc2ccc([N+](=O)[O-])cc2[N+](=O)[O-])CC1C (stereo unspecified)	x	-2%	u	x	x	4%
N#CC(C#N)=Cc1ccc(O)c(O)c1	7.9µM*!	4%	u	-12%[57.1 µM]	-4%	11µM*!
CC(=O)Nc1cc(Cl)c(N=Cc2ccc(O)cc2O)cc1Cl	79µM*	7%	u	10µM*	-18%	-8%[60.1 µM]
C=CCn1c(O)c(C=NCCCn2ccnc2)c(=O)[nH]c1=O	-7%	0%	36%	0.32µM*	-4%	-3%
CCN1C[C@]2(C)CC[C@H](O)[C@@]34C5C[C@@H]6[C@@H](OC)C[C@@](O)(C5[C@H]6O)[C@@H](CC23)[C@@H]14 (stereo partly specified)	x	x	x	x	x	4%[19.4 µM]
CCOC(=O)c1c(/N=C/C2C(=O)NC(=S)NC2=O)sc(C)c1C	x	x	x	17%	x	x
CCOc1ccc(N2C(=O)/C(=C\c3cccs3)C(=O)NC2=S)cc1	-15%	u	18µM*	u	40µM*	-9%
CC(C)c1cc2c(c(O)c1O)[C@]1(C(=O)O)CCCC(C)(C)C1CC2 (stereo partly specified)	x	x	x	x	x	-5%[60.1 µM]
Nc1ncc(S(=O)(=O)c2ccc(Cl)cc2)c(N)n1	-25%	8%	u	-1%	8%	-3%
Cc1c2ccncc2c(C)c2c1[nH]c1ccccc12	u	12µM*	14µM*!	4µM*	-13%	u
